These results are taken from PubChem BioAssay AID2606 (The Scripps Research Institute Molecular Screening Center, 2010).

The whole screen tested about 320,000 compounds, of which about 160 (0.05%) were called active. Many of the other results were omitted from the sample, so actives are more common in it than they were. A number with no mark means an inactive call. No stated cut-off is given here; in the data, active means inhibition above about 38%; inactive means the rest.

The target of this assay is Serine protease Rv3671c (Mycobacterium tuberculosis (strain ATCC 25618 / H37Rv)) (UniProt P9WHR9). The experiment in a line: Rv3671c serine protease inhibitors, primary screen, biochemical, fluorescence polarization, M. tuberculosis H37Rv (AID 2606).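 Further: extracellular domain of Rv3671c used as enzyme; 0% = enzyme with DMSO and 100% = no enzyme.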 The following applies: at 5.96 µM; stronger effect = higher value.
Sequence of Serine protease Rv3671c (Mycobacterium tuberculosis (strain ATCC 25618 / H37Rv)) (P9WHR9 whole entry, looked up, the tested form may be a part): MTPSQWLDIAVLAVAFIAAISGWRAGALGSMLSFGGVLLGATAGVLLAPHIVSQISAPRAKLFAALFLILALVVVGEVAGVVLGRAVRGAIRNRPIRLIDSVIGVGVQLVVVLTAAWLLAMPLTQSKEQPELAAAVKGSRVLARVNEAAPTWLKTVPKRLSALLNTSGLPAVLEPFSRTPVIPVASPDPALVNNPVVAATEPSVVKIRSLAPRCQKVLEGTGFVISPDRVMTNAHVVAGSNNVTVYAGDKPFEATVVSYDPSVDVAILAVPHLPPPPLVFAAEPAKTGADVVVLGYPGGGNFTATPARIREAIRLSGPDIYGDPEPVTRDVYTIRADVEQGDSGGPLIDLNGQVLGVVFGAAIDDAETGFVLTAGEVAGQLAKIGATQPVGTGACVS
As to `CCO[C@@H]1OC(C(=O)NC2CC2)=C[C@H](C)[C@H]1CCCO`, the inhibition is 3.42%. Regarding `CC(=O)N1CCc2c(sc(NC(=O)CCS(=O)(=O)c3ccc(C)cc3)c2C(N)=O)C1`, the inhibition was 8.49%.

As to `CC(C)n1c(-c2ccncc2)n[nH]c1=S`, the inhibition is -6.36%. In the case of `COCc1c(C(=O)OCC(=O)Nc2ccc(OC(F)F)cc2)oc2ccccc12`, the inhibition was -1.7%. For `CCOc1ccc(CN(C)C(=O)c2ccc(=O)[nH]c2)cc1`, the inhibition was 0.46%.

For the molecule `CCCC(C)c1nnc(NC(=O)C2CC(=O)N(c3ccc(OCC)cc3)C2)s1` (configuration not stated), the inhibition is 9.03%.

On to `CC(Sc1nnc(-c2cccs2)n1C1CC1)C(=O)NCC1CCCO1` (configuration not stated), for which the inhibition is 3.19%. Consider `O=C1Nc2cc(C(=O)N3CCN(c4ccc(F)cc4)CC3)ccc2NC1CSCc1cccc(F)c1` (configuration not stated), for which the inhibition was -19.6%. `O=C(CN1C(=O)NC2(CCCC2)C1=O)OCCOc1ccc(F)cc1`: the inhibition is 0.5%. As for `CCOC(=O)[C@@H]1[C@H]2COc3ccc(Br)cc3[C@H]2N2C(=O)N(c3ccc(C)cc3)C(=O)[C@@]12C`, the inhibition is 0.17%. In the case of `Cc1ccc(-c2ccnc3nc(Sc4ncc(C(F)(F)F)cc4Cl)nn23)cc1`, the inhibition was -7.05%. Next, `O=C(COc1ccc(-c2ccccc2)cc1)NN=C1CCCC1`: -4.38%; `CCCCNC(=O)C1(c2ccc(OC)cc2)CCOCC1`: 1.73%. In the case of `O=C(Nc1ccc(Br)cc1)c1cc(S(=O)(=O)Nc2ccccn2)ccc1Cl`, the inhibition is -7.4%. Consider `Cc1ccc(S(=O)(=O)NC(=O)COc2ccccc2C)cc1`, for which the inhibition is 7.88%. Consider `Cc1onc(-c2c(F)cccc2Cl)c1C(=O)N(C)CC(=O)Nc1cccc(F)c1`, for which the inhibition is 2.86%.

Take `C[C@H](NS(=O)(=O)c1ccc(Cl)cc1)C(=O)OCC(=O)N1CCOCC1`: the inhibition was 3.78%. As for `Cc1cc(O)ccc1NC1=CC(=O)CC(C)(C)C1`, the inhibition is -4.53%. Next, `O=C1c2ccccc2C(=O)N1CCC(O)C[N+](=O)[O-]` (configuration not stated): -0.34%; `COc1ccccc1NC(=S)N1CCN(C(c2ccccc2)c2ccccc2)CC1`: -3.52%; `Cc1ccc(-n2c(SCC(=O)Nc3ncc(Cl)cc3Cl)nc3ccccc32)cc1`: -17.4%.

Consider `CCn1c(=O)cc(SCC(=O)NCCC2=CCCCC2)c2ccccc21`, for which the inhibition was 3.21%. In the case of `CSc1nc2ccccc2cc1/C=C(\C#N)c1ccc(Cl)cc1Cl`, the inhibition is 3.83%.

Take `CCS(=O)(=O)N1Cc2ccccc2CC1C(=O)Nc1nc2ccc(F)cc2s1` (configuration not stated): the inhibition is -18.8%. With `CCC(C)CCN1CCN=C1N(C)C` (configuration not stated), the inhibition was -3.18%. For the molecule `COc1ccc(C(=O)OC(C)C(=O)NC2CCCC2)cc1S(=O)(=O)N1CCOCC1` (configuration not stated), the inhibition is -4.37%.

As for `CCOc1ccc(S(=O)(=O)N2CCC(c3ccccc3)CC2)cc1C(=O)O`, the inhibition was 2.59%. With `Cc1cccc(C)c1NC(=O)N1CC=C(n2c(=O)[nH]c3ccccc32)CC1`, the inhibition is 1.3%.

Consider `CCN(C(=O)Cc1c(C(=O)O)n(CC)c2ccccc12)c1ccccc1C`, for which the inhibition is 4.47%.

Take `CCn1c(C)nc2cc(C(=O)NNS(=O)(=O)c3ccc(C)cc3C)ccc21`: the inhibition was -9.72%. As to `C=C(C)C(=O)Nc1cccc(C2=NOC3(C2)C[C@H](C(N)=O)N(C(=O)C(c2ccccc2)c2ccccc2)C3)c1` (some centres not stated), the inhibition is -1.51%.

Take `O=C(Nc1ccccc1C(=O)O)c1ccc(N2C(=O)C3CC=CCC3C2=O)cc1` (configuration not stated): the inhibition is -4.79%. On to `COc1ccc(SC[C@H](Cc2ccccc2)N2CCN(CCc3ccccc3)CCC2=O)cc1`, for which the inhibition was 1.82%.

For `O=C(NCc1ccc(Cl)cc1)c1cc2c(nc3sccn32)s1`, the inhibition was -4.26%. For the molecule `NS(=O)(=O)c1ccc(CNC(=O)c2ccc(Cl)cc2[N+](=O)[O-])cc1`, the inhibition is -8.53%. Take `OC(COCc1ccco1)CN1CCN(c2ccccc2)CC1` (configuration not stated): the inhibition was 5.86%.

For `COC(=O)c1cccc(N(CC(=O)NCC2CCCO2)C(=O)CCC(=O)Nc2cc(C)on2)c1` (configuration not stated), the inhibition was -6.9%. As for `Cc1ccc(OCC(=O)c2cc(C)n(Cc3ccco3)c2C)c([N+](=O)[O-])n1`, the inhibition was -2.09%. For the molecule `CC(=O)N1Cc2ccccc2CC1C(=O)O` (configuration not stated), the inhibition was -1.84%. On to `Cc1ccc2c(c1)N(CCCC(=O)NCc1cccnc1)C(=O)CO2`, for which the inhibition was 5.63%. In the case of `O=[N+]([O-])c1ccc2nc(-c3ccccn3)[nH]c2c1`, the inhibition was 4.37%. Then `CCOc1ccc(N(CC(=O)Nc2cccc(OC)c2)S(C)(=O)=O)cc1`, with -3.74%; and `CN(C)C(=O)N=NC(=O)N(C)C`, with -1.83%. On to `COCCOC(=O)c1sc(=S)n(CCOC)c1N`, for which the inhibition is 40% (active). On to `Cc1ccc(Cl)cc1NC(=O)C1CCN(S(C)(=O)=O)CC1`, for which the inhibition is 5.08%. As to `COc1cc(C(=O)NCc2ccncc2)cc(Br)c1OCc1ccccc1`, the inhibition was -8.67%. As to `COC(=O)C1=C(C)N(C(C)c2ccccc2)C(=O)/C1=C\c1ccco1` (configuration not stated), the inhibition is 4.05%. Take `N#C/C=C\Oc1ccc(Cl)cc1N`: the inhibition is -2.18%. Then `CCc1nc2ccc(C(=O)N3CCN(c4cccc(Cl)c4)CC3)cc2nc1CC`, with 0.29%; and `CCOc1ncccc1C(=O)OCC(=O)c1c[nH]c2ccccc12`, with 2.18%.

Regarding `Nc1nc(-c2sc3nc4c(cc3c2N)CCCC4)nc(N2CCOCC2)n1`, the inhibition is -3.34%. For the molecule `Cc1cc(NC(=O)CN2C(=O)NC(CC(C)C)C2=O)no1` (configuration not stated), the inhibition was 2.81%. For the molecule `COc1ccc(NC(=O)c2cc([N+](=O)[O-])ccc2NC(=O)CNC2CCCCC2C)c(OC)c1` (configuration not stated), the inhibition is -11.9%.

On to `CCNc1nc(N)nc(Oc2ccc(OCC)nn2)n1`, for which the inhibition is 1.15%. On to `C/C(=N\NC(=O)NC1CCCCC1)c1ccc(OC(F)F)cc1OC(F)F`, for which the inhibition is -2.17%. Next, `CC(C)CCNC(=O)c1cccnc1Sc1ccccc1`: -12.3%; `O=C(O)C(c1ccccc1)C1(O)CCCCC1` (configuration not stated): 8.1%; `CCOc1ccccc1NC(=O)C1CCCN(S(=O)(=O)c2ccccc2)C1` (configuration not stated): -17.1%. For the molecule `O=C(CCc1nnc2ccc(NCc3ccccc3Cl)nn12)NCC1CCN(C2CCCC2)C1` (configuration not stated), the inhibition is -2.3%. Take `CCN1CC=C2C(C#N)=C(N)C(C#N)(C#N)[C@H](c3ccoc3)[C@H]2C1`: the inhibition is 3.86%. As to `Cc1ccc(NC(=O)C2(N3CCC3=O)CCCCC2)cc1`, the inhibition is 3.63%. As for `CCCc1nc2ccccc2c(C(=O)OCc2nnc(-c3cc(OC)c(OC)c(OC)c3)o2)c1CC`, the inhibition was -9.57%. Then `Cn1cnc(S(=O)(=O)Nc2ccc3c(c2)OCCO3)c1`, with -5.54%; and `CC(C(=O)N1CCN(c2ccccc2F)CC1)c1ccc([N+](=O)[O-])cc1` (configuration not stated), with 7.31%; and `O=C(COC(=O)c1ccc(S(=O)(=O)N2CCc3ccccc3C2)cc1)NC(=O)NCc1ccco1`, with -44.5%. `CCC(C)[C@H](NC(=O)N1c2ccccc2NC(=O)[C@@H]1C(C)C)C(=O)N[C@@H](Cc1ccccc1)C(=O)O` (some centres not stated): the inhibition is 6.36%. On to `O=C(Nc1cc(S(=O)(=O)Nc2ccc(Cl)cc2)ccc1O)c1ccc(F)cc1F`, for which the inhibition is -20%.

With `Cc1ccn2c(=O)c(NC(=O)c3cccc4ccccc34)c(C)nc2c1`, the inhibition is -5.92%. In the case of `COCCNc1nc2nonc2nc1N1CCCC1c1nccs1` (configuration not stated), the inhibition was -4.76%.

In the case of `O=C(CNC(=O)c1ccccc1F)OCC(=O)c1c[nH]c2ccccc12`, the inhibition is 3.57%. On to `CSCc1ccc(C(=O)Nc2cc(C)cc(C)c2)cc1`, for which the inhibition is 6.14%. Regarding `C/C(=N\NC(=O)c1ccc(CSc2nc(C)cc(C)n2)cc1)C1CCCCC1`, the inhibition was -1.11%. Regarding `CC(C)C(=O)N1CCN(CCN=CC2=C(O)CC(c3ccco3)CC2=O)CC1` (configuration not stated), the inhibition was -4.57%. Consider `CCOC(=O)C1CCN(S(=O)(=O)c2ccc3c(c2)N(C(C)=O)CCO3)CC1`, for which the inhibition was 2.87%.

Regarding `COc1ccc(O[C@H]2C=C[C@@H](c3ccccc3)O[C@@H]2CO/N=C/C[C@@H]2C=C[C@H](OC(C)=O)[C@@H](COC(C)=O)O2)cc1`, the inhibition is -1.84%. As to `CC(=O)c1ccc(N2CCN(S(=O)(=O)c3c(C)[nH]c(=O)[nH]c3=O)CC2)cc1`, the inhibition was 5.45%. As for `O=C(COc1ccccc1Cl)N1CCCCCCC1`, the inhibition was -10.1%. On to `Cn1nnnc1SCC(=O)NNC(=O)c1ccc(Br)cc1`, for which the inhibition was -1.13%.

Take `CS(=O)(=O)c1ccccc1C(=O)Nc1ccc2sccc2c1`: the inhibition is -4.05%. Regarding `CC(C)(C)S(=O)(=O)c1ccccc1-c1noc(-c2ccccc2)c1C(N)=O`, the inhibition was 8.18%. Turning to `CC(=O)Nc1c2c(nn1-c1ccc(C)cc1C)CS(=O)C2` (configuration not stated), the inhibition was -11.2%. Then `NS(=O)(=O)c1ccc(NC(=S)Nc2ccc(Br)c(Cl)c2)cc1`, with -3.02%; and `c1ccc2[nH]c(-c3nc4ccccc4[nH]3)nc2c1`, with 77.5% (active). Next, `CN=C1C=C/C(=N/N=c2\ccn(O)cc2C)C=C1C`: -17.4%; `COc1ccc(/C=C/C(=O)NC(=S)NN2CCCCC2c2cccnc2)cc1` (configuration not stated): -0.41%; `CN(Cc1ccccc1)C(=O)COC(=O)c1ccccc1Nc1ccccc1`: -5.06%. In the case of `CCCCN(CCCC)C(=O)CCS(=O)(=O)c1ccc2c(c1)n(C)c(=O)c(=O)n2C`, the inhibition was -1.54%.
